Shiga toxin inh: inhibitors of Shiga toxin in Vero cells. Vero cells, Shiga toxin protein synthesis inhibition reporter. inhibition, % at 38.7 µM. 290,000 compounds, 9.2% hits; in the data active means inhibition mostly above about 28%, no sharp cut-off; inactive means mostly below about 43%
Pf growth 48h: inhibits P. falciparum growth in the first generation, 48 h | 310,000 compounds, 5.9% hits | AID 504832 | Potency, µM (titrated, usually from 28.7 µM), actives largely listed as inhibitors | P. falciparum luciferase growth in erythrocytes, 48 h
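Compounds are pin-transferred into medium, infected erythrocytes (2% hematocrit, 0.1% parasitemia final) are added, and plates sit one parasite generation at 37 C in 5% CO2. Detection reagent is then added and luminescence measured.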
AMA1-RON2 inh: AMA1-RON2 (P. falciparum) interaction inhibition; AID 720542; AlphaScreen AMA1-biotinylated RON2 peptide binding; Potency, µM (doses to about 58.2 µM), usual class: inhibitors; 360,000 compounds, 0.2% hits; further: nearly all actives have a fitted effect of over 45% in size
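AMA1 (3D7) with his tag at 25 nM final met compounds first, then biotinylated RON2 peptide at 25 nM; detection used donor plus acceptor beads, 10 µg/mL apiece, read by AlphaScreen after 30 min at room temperature.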
HCV inhibitor: blocks hepatitis C virus; Potency, µM (series often up to 41.8 µM), actives largely listed as inhibitors; Huh7.5.1 HCVcc-Cre infection, luciferase reporter, 44 h; 340,000 compounds, 3.4% hits
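A cell-based infection assay in which seeded cells (1,000 per well) receive test compound after 4 h, are inoculated with HCVcc-Cre at approximately 0.5 moi, and are incubated 44 h before luminescence detection.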
Pf growth 96h: P. falciparum growth inhibition at 96 hours; 320,000 compounds, 6.9% hits; P. falciparum luciferase reporter growth, 96 h; Potency, µM (highest dose often 28.7 µM), actives largely listed as inhibitors
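Erythrocytes infected with luciferase-expressing P. falciparum were dispensed at 2% hematocrit and 0.05% parasitemia (final), then incubated with compounds 96 hours at 37 C in 5% CO2. Luminescence after detection reagent addition reported growth.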
CHX counter: counter-screen for Shiga toxin inhibitors: cycloheximide protein synthesis inhibition | cell reporter, cycloheximide protein synthesis inhibition counterscreen | max response, % | 300,000 compounds, 12% hits; in the data active means max response mostly above about 13%, no sharp cut-off; inactive means mostly below about 14%; further: read at 38.3 µM for the half of the compounds with a filed dose
Numbers stand for hits; ! = a repeat was not active; [ ] = another dose, or the depositor's remark. Rows were chosen to be rich in hits. Some 21% of all compounds tested hit in one or more screens of this group. Unless noted, the call rests on the fitted dose curve; in most records, active means well fitted curve in the direction sought with a large enough effect; inconclusive means small, poorly fitted or top-dose-only effect, or another doubt; inactive means no such curve, though single readings can be large; an effect the other way counts as inactive or inconclusive.

Cc1ccc(-c2nnc(N3CCN(C(=O)CN4CCOCC4)CC3)c3ccccc23)cc1 was read as Shiga toxin inh inactive, Pf growth 48h inconclusive, AMA1-RON2 inh inactive, HCV inhibitor 10µM!, Pf growth 96h inactive and CHX counter inactive.
Screening O=C(N/N=C/c1ccc(F)cc1)c1ccc(Br)cc1 returned Shiga toxin inh inactive, Pf growth 48h inactive, AMA1-RON2 inh inactive, HCV inhibitor inactive, Pf growth 96h inactive and CHX counter inactive.
`CCCCNC(=O)N1CCc2ccccc2C1` gave Shiga toxin inh inactive, Pf growth 48h inactive, AMA1-RON2 inh inactive, HCV inhibitor inactive, Pf growth 96h inactive and CHX counter inactive.
`COc1ccc(C(=O)Nc2nnc(-c3ccco3)s2)cc1` gave Shiga toxin inh 71.8, AMA1-RON2 inh inactive, HCV inhibitor inactive, Pf growth 96h inactive and CHX counter 36.7.
Screening Cc1nn(CC(=O)Nc2ccc(C(=O)N3CCCCC3)cc2)c(=O)c2ccccc12 returned Shiga toxin inh inactive, Pf growth 48h inactive, AMA1-RON2 inh inactive, HCV inhibitor inactive and CHX counter inactive.
Screening COc1ccc(C(=O)O/N=C(\N)c2ccccn2)c(OC)c1 returned Shiga toxin inh inactive, Pf growth 48h inactive, AMA1-RON2 inh inactive, HCV inhibitor inconclusive, Pf growth 96h inactive and CHX counter 29.
Screening N=c1c2c(ncn1CCN1CCOCC1)Oc1ccc3ccccc3c1C2c1ccccc1 (stereo unspecified) returned Shiga toxin inh inactive, AMA1-RON2 inh inactive, HCV inhibitor inactive, Pf growth 96h 4.7µM and CHX counter inactive.
For CCOc1ccc(S(=O)(=O)N2CCCCC2)cc1NC(=O)CN1C(=O)NC(C)(c2ccc(C)cc2)C1=O (stereo unspecified) the results were Pf growth 48h 13µM, AMA1-RON2 inh inactive, HCV inhibitor 10µM and Pf growth 96h 7.4µM.
`CC(C)N(C)c1ncnc2c1ncn2[C@H]1CN(Cc2cccs2)C[C@@H](CO)O1` gave AMA1-RON2 inh inactive.
Screening CCOc1cccc(OCCNC2CCCC2)c1 returned Shiga toxin inh inactive, Pf growth 48h inactive, AMA1-RON2 inh inactive, HCV inhibitor inactive, Pf growth 96h inconclusive and CHX counter inactive.
Screening COc1ccccc1NC(=S)NNC(=O)c1ccc(Cl)cc1Cl returned Shiga toxin inh 51, Pf growth 48h inactive, AMA1-RON2 inh inactive, HCV inhibitor inactive, Pf growth 96h inactive and CHX counter 31.
Screening CCCCN1CC(=O)N2[C@H](c3ccc(Cl)cc3)[C@@H]3C(=O)N(CC)C(=O)[C@@H]3[C@]2(Cc2ccccc2)C1=O returned Shiga toxin inh inactive, Pf growth 48h inactive, AMA1-RON2 inh inactive, HCV inhibitor inactive, Pf growth 96h inactive and CHX counter inactive.
Screening Cc1cc2c(s1)c1cnn(Cc3cccc(Cl)c3)c(=O)c1n2C returned Shiga toxin inh inactive and CHX counter inactive.
`CCC(=O)N1CCC(C)(C(=O)Nc2ccc(OC)c(OC)c2)C1` (stereo unspecified) gave AMA1-RON2 inh inactive.
COc1cccc(Nc2nc(N)c([N+](=O)[O-])c(NCc3ccccc3)n2)c1 was read as Shiga toxin inh inactive, Pf growth 48h 4.65µM, AMA1-RON2 inh inactive, HCV inhibitor inconclusive, Pf growth 96h 11.7µM and CHX counter inactive.
For CC(C)C[C@@H](CO)NS(=O)(=O)c1c(F)cccc1F the results were AMA1-RON2 inh inactive and HCV inhibitor 3.5µM.
For Cc1ccc2c(c1)C1(C(=O)N2)N2CCCC2C(C(=O)c2ccc3ccccc3c2)C12C(=O)Nc1ccccc12 (stereo unspecified) the results were Shiga toxin inh inactive, AMA1-RON2 inh inactive, HCV inhibitor inactive and CHX counter inactive.
`Cn1c(Sc2ccc(Cl)cc2)c(C=O)c2ccccc21` gave Shiga toxin inh inactive, Pf growth 48h 12µM, AMA1-RON2 inh inactive, HCV inhibitor 10µM, Pf growth 96h inconclusive and CHX counter inactive.
`Cc1cc([N+](=O)[O-])ccc1NC(=O)c1cccc(NC(=O)C(C)C)c1` gave Shiga toxin inh 108, Pf growth 48h inactive, AMA1-RON2 inh inactive, HCV inhibitor 11µM, Pf growth 96h inactive[5.75 µM] and CHX counter 15.
COc1ccc(CC(=O)Nc2ccc(C(=O)Nc3nccs3)cc2)cc1OC was read as Shiga toxin inh inactive, Pf growth 48h inconclusive, AMA1-RON2 inh inactive, HCV inhibitor inactive, Pf growth 96h inactive and CHX counter inactive.
O=C(C[C@@H]1C/C=C/CCCC(=O)O[C@H](c2ccccc2)CNC1=O)N[C@H](CO)Cc1ccccc1 was read as AMA1-RON2 inh inactive and HCV inhibitor inactive.
Cc1nnc(NCc2ccco2)s1 was read as Shiga toxin inh inactive, Pf growth 48h inactive, AMA1-RON2 inh inactive, HCV inhibitor inactive, Pf growth 96h inactive and CHX counter inactive.
For Cc1nn(CCc2nn[nH]n2)c2nc(-c3ccc(C4CCCCC4)cc3)cc(C(F)(F)F)c12 the results were Shiga toxin inh inactive, Pf growth 48h 5.2µM, AMA1-RON2 inh inactive, HCV inhibitor inconclusive, Pf growth 96h inconclusive and CHX counter inactive.
`CN1CCN(c2ccc(S(=O)(=O)N3CCOCC3)cc2NC(=O)COc2ccc(F)cc2Cl)CC1` gave Shiga toxin inh inactive, Pf growth 48h inconclusive, AMA1-RON2 inh inactive, HCV inhibitor inactive, Pf growth 96h 13.1µM and CHX counter inactive.
Screening Cc1ccc(NC(=S)NCCO)c(C)c1 returned Shiga toxin inh inactive, Pf growth 48h inactive, AMA1-RON2 inh inactive, HCV inhibitor inactive, Pf growth 96h inactive and CHX counter inactive.
Cn1nnnc1Sc1ncnc2scc(-c3ccc([N+](=O)[O-])cc3)c12 was read as Pf growth 48h 13.1µM and Pf growth 96h 3.7µM.
C=CCNc1nc(-c2ccc(OC)cc2OC)cs1 was read as Shiga toxin inh 69, Pf growth 48h inactive, AMA1-RON2 inh inconclusive, HCV inhibitor inconclusive, Pf growth 96h inconclusive and CHX counter 38.
COc1ccc2nc(C)cc(N/N=C/c3cccc(OC)c3O)c2c1 was read as Shiga toxin inh inactive, Pf growth 48h 0.093µM, AMA1-RON2 inh inactive, HCV inhibitor inconclusive, Pf growth 96h inactive and CHX counter inactive.
`CCn1c(CC(=O)Nc2ccccc2)n[nH]c1=S` gave Shiga toxin inh inactive, Pf growth 48h inactive, AMA1-RON2 inh inactive, HCV inhibitor inactive, Pf growth 96h inactive and CHX counter inactive.
Screening OCC[C@@H]1C[C@H](O)[C@@H](O)[C@@]2(OCCCc3cc(C(F)(F)F)ccc32)O1 returned AMA1-RON2 inh inactive.
Screening O=C(/C=C/c1ccc(Br)o1)Nc1nnc(C2CC2)s1 returned Shiga toxin inh inactive, Pf growth 48h inactive, Pf growth 96h inconclusive and CHX counter inactive.
`Cc1cc(N2CCN(C)CC2)nc2ccc(NC(=S)N3CCC4(CC3)OCCO4)cc12` gave Shiga toxin inh inactive, Pf growth 48h 4.15µM, AMA1-RON2 inh inactive, HCV inhibitor inactive, Pf growth 96h 11.7µM and CHX counter inactive.

Assay outcomes: PubChem BioAssay, National Center for Advancing Translational Sciences (NCATS)
